ULK1 inh: inhibitors of human ULK1 kinase; O75385; AlphaScreen Atg13 phosphorylation by ULK1, luminescence; inhibition, % at 5.96 µM; hit rate 1.9% among 30,000; AID 1259251; in the data active means inhibition above about 43%;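 further: 0% = median of compound wells and 100% = no enzyme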
ASK1 primary: human ASK1 kinase inhibition, primary screen; AlphaScreen MKK6 phosphorylation by ASK1, luminescence; inhibition, % at 7.44 µM; hit rate 0.99% among 22,000; AID 1159602; in the data active means inhibition above about 35%;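 further: 0% = median of compound wells and 100% = no enzyme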
Target sequence (Q99683 whole entry, looked up): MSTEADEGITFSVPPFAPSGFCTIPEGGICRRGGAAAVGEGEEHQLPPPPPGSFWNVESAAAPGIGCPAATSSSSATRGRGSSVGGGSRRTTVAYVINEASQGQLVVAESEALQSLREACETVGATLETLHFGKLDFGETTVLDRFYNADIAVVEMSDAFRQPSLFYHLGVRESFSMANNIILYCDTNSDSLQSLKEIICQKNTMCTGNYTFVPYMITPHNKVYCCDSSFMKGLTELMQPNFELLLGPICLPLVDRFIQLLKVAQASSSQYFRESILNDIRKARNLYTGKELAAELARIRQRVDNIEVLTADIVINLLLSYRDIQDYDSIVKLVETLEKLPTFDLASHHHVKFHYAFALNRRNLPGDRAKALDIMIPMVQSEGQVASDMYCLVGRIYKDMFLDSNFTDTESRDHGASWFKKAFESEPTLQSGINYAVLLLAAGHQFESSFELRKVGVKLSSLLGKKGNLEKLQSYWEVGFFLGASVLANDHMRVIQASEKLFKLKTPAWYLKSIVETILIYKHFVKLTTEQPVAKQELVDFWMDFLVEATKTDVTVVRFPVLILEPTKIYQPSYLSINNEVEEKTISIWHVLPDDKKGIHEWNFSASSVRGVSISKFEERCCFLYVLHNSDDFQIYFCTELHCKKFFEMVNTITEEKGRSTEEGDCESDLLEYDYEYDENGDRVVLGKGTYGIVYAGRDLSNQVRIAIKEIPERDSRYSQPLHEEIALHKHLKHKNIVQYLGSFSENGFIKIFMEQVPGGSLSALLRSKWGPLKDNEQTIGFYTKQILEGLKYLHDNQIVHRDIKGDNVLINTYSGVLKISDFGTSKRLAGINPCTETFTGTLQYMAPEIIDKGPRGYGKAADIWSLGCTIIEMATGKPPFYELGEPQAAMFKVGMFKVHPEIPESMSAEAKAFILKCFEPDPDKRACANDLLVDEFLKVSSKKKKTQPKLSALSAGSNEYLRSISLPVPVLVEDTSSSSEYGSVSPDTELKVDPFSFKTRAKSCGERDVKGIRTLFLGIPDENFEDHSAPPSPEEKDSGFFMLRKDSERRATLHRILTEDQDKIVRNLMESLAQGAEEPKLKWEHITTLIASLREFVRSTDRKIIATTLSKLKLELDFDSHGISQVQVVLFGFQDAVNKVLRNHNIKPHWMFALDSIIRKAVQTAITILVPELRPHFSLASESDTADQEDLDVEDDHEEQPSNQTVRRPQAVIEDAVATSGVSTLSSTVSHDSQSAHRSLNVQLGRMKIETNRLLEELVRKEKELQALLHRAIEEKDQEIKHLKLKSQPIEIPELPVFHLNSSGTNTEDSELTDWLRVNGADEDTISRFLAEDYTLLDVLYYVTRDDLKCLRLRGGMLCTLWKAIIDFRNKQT
The depositor's hits bear a star; . = no result given; ! = a repeat was not active. Shown are actives, neighbours in structure and some others; about 2.4% of the full set was active somewhere.

SMILES | ULK1 inh | ASK1 primary
O=C(Nc1ccc2nc(-c3ccco3)c(-c3ccco3)nc2c1)N1CCCC1 | 67* | .
COc1ccc(-c2cccc3cnc(NC4CCC(C(=O)N5CCCC5)CC4)nc23)cc1F (configuration not stated) | -7 | -10
CC(C)N(CCNc1nc(Nc2cccnc2)nc2c1ncn2C1CCCCC1)C(C)C | -2 | -17
Nc1ccc(O)c(C(=O)O)c1 | 55* | .
CCN(CC)C(=O)C1CCCN(c2nc(NCc3nc4ccccc4[nH]3)c3cc(OC)c(OC)cc3n2)C1 (configuration not stated) | 49* | -16
O=C(NCc1ccco1)C1CC(=O)N(c2ccccc2)C1 (configuration not stated) | -7 | .
COc1cc(C(=O)NS(=O)(=O)c2ccccc2C)ccc1Cc1cn(C)c2ccc(NC(=O)OC3CCCC3)cc12 | 65* | .
CNC(=O)c1ccccc1Nc1nc(Nc2ccc(-n3cnc(N4CCOCC4)n3)cc2)ncc1Cl | 36 | -27
Cc1ncn(-c2ccc(Nc3nccc(-c4ccc(C#N)c(N5CCOCC5)c4)n3)cc2)n1 | -20 | 1
CCn1c(C2NCCc3cc(OC)c(OC)cc32)nc2cc(F)c(-c3ccnc(N)n3)cc21 (configuration not stated) | 8 | 1
NC(Cc1cc(I)c(Oc2ccc(O)c(I)c2)c(I)c1)C(=O)O (configuration not stated) | -7 | .
O=C(Nc1ccc(Oc2ccccc2)cc1)c1cc(N2CCc3ccccc3C2)nc2ccccc12 | -2 | -16
c1cc(-n2cnc(N3CCOCC3)n2)ccc1Nc1cc2cc(-c3cn[nH]c3)ccc2cn1 | 87* | -6
O=C(Nc1ccc(N2CCOCC2)cc1)c1cc(NCCCN2CCCC2=O)nc2ccccc12 | 51* | -9
CC(C)N(CCNC(=O)Cc1cn(-c2ccc(Nc3ccncn3)nn2)c2ccccc12)C(C)C | -2 | -13
COc1ccccc1N1C(=O)c2cccc3c(C(=O)O)ccc(c23)C1=O | 7 | .
CN1CCc2cccc3c2[C@H]1Cc1ccc(O)c(O)c1-3 | 46* | .
Fc1cc(-c2ccnc(Nc3cccc(CN4CCOCC4)c3)n2)cc(N2CCOCC2)c1 | 38 | 17
Cc1nn(C)c(C)c1-c1cc(C(=O)NCCN(C(C)C)C(C)C)ccn1 | -4 | -4
COc1cc(NC(=O)c2cnc(-c3cccs3)s2)cc(OC)c1OC | 19 | 11
c1ccc2[nH]c(CNc3nc(N4CCN(Cc5ccc6c(c5)OCO6)CC4)nc4c3ncn4-c3ccsc3)nc2c1 | -3 | 2
c1cnc2ccc(Nc3nc(NC4CC4)c4[nH]cnc4n3)cc2c1 | 64* | -39
COc1cc(Nc2nc(Nc3cc(OC)c(OC)c(OC)c3)c3ncn(Cc4ccc(C(F)(F)F)cc4)c3n2)cc(OC)c1OC | -19 | 19
c1cc(-c2ccc3cnc(Nc4ccc(-n5cnc(N6CCOCC6)n5)cc4)nc3c2)c[nH]1 | 15 | 19
N#Cc1c(N)sc(=S)c2c1CCN(Cc1ccccc1)C2 | 75* | .
SMILES | ULK1 inh | ASK1 primary
COc1ccc(CCNC(=O)c2csc(-c3csc4ccccc34)n2)cc1 | -13 | -33
N#Cc1cc(-c2ccnc(Nc3ccc(N4CCOCC4)cc3)n2)cc(N2CCNCC2)c1 | 78* | 35
Oc1ccc(CCNc2nc(Nc3ccc4ncccc4c3)nc3nc[nH]c23)cc1 | 60* | -29
Cn1nccc1Nc1cccc(C(=O)NCc2cccc(C(F)(F)F)c2)n1 | -1 | 4
O=C(NCCN1CCOCC1)c1cnc(N2CCOCC2)s1 | -24 | 6
CCN(CC)C(=O)C1CCCN(c2nc(NCCN3CCOCC3)c3ncn(-c4ccccc4)c3n2)C1 (configuration not stated) | 7 | 2
NC(=O)c1ccc(-c2cc(C(=O)NC3CCN(Cc4ccccc4)CC3)ccn2)cc1 | 0 | -21
CC(=O)Nc1ccc(Nc2nc(Nc3ccncn3)nc3c2ncn3-c2ccccc2)cc1 | -49 | 5
N[C@H]1CC[C@@H](C(=O)Nc2ccc3[nH]ncc3c2)C1 | 72* | 6
COc1cnc(Nc2ccc(N3CCOCC3)cc2)nc1-c1ccc(S(C)(=O)=O)cc1 | 46* | 16
NC(Cc1ccccc1)c1nc2ccc(-c3cncc4ccccc34)cc2[nH]1 (configuration not stated) | 57* | 4
CCN(CC)c1nc(NCCN2CCOCC2)nc(Nc2ccc(-n3ccnc3)cc2)n1 | 0 | 9
FC(F)(F)c1cnc(Nc2ccc(N3CCOCC3)cc2)cc1Nc1cc(C2CC2)[nH]n1 | 80* | 25
O=C(/C=C/c1ccccc1)c1cccc(N2C(=O)C=CC2=O)c1 | 55* | .
CNC(=O)c1ccccc1Nc1cc(Nc2ccc(N3CCOCC3)cc2OC)ncc1Br | 86* | 0
CN(C)c1ccc(O)c2c1C[C@H]1C[C@H]3[C@H](N(C)C)C(=O)C(C(N)=O)=C(O)[C@@]3(O)C(=O)C1=C2O | 10 | .
O=C(Nc1ccc(Oc2ccccc2)cc1)c1cnc(-c2cccs2)s1 | 14 | 24
O=C(NCc1nnnn1-c1ccccc1)c1cc(Br)ccc1Cl | 13 | .
c1ccc(Nc2ccnc(N3CCc4ccccc4C3)n2)cc1 | -14 | 1
CCCNc1nc(Cl)nc2nc[nH]c12 | 7 | 11
Oc1ccc(CCNc2nc(NCc3ccc4c(c3)OCO4)nc3c2ncn3C2CCCCC2)cc1 | -6 | 14
O=C(Nc1ccc(N2CCOCC2)cc1)c1cccc(Nc2ccc(N3CCOCC3)cc2)n1 | 48* | -1
O=C(CCl)Nc1ccc(CN2CCCC2)cc1 | 66* | .
Cc1cc(Nc2cc(Nc3ccccc3C(N)=O)ccn2)ccc1N1CCOCC1 | 6 | 7
Cc1cnc(Nc2ccccn2)nc1NCc1nc2ccccc2[nH]1 | -11 | 3
SMILES | ULK1 inh | ASK1 primary
Cn1cc(-c2cc(Nc3ccc(N4CCOCC4)cc3)ncc2F)cn1 | 25 | 1
c1cncc(-c2cc(NCCCN3CCOCC3)nc(-c3ccncc3)n2)c1 | 6 | .
CS(=O)(=O)Nc1ccc(-c2ccnc(Nc3cccc(S(N)(=O)=O)c3)n2)cc1 | 58* | -20
O=C([C@H](O)c1ccccc1)N1CCC(Nc2ccc3[nH]ncc3c2)C1 (some centres not stated) | 2 | -29
CNC(=O)c1cc(F)ccc1Nc1cc(Nc2ccc(N3CCOCC3)cc2OC)ncc1C(F)(F)F | 84* | 17
CC(C)N(CCNC(=O)c1ccc2nc(NC3CCN(Cc4ccccc4)CC3)sc2c1)C(C)C | 5 | -6
CNC(=O)c1cc(F)c(F)cc1Nc1cc(Nc2ccc(N3CCOCC3)cc2OC)ncc1C(F)(F)F | 69* | 8
Cn1ncc2cc(Nc3ncc4ccc(-c5cn[nH]c5)cc4n3)ccc21 | 75* | 27
O=C(Nc1cnn(-c2cccc(-c3nc4ccncc4[nH]3)c2)c1)Nc1ccccc1Cl | -22 | -27
Cc1[nH]ncc1-c1ccc(NC(=O)[C@H]2Cc3ccccc3CN2)c(OCCN(C)C)c1 | 14 | 15
COc1cc2nc(Nc3cccc(N(C)C)c3)nc(NCc3ccccc3)c2cc1OC | -3 | 33
OCC1CCCN1c1nc(Nc2ccc(N3CCOCC3)cc2)c2ncn(C3CCCCC3)c2n1 (configuration not stated) | 53* | 30
O=C(NCCc1ccccc1)c1ccc2cncc(-c3ccccc3)c2n1 | 55* | .

Compound activity deposited in PubChem by The Scripps Research Institute Molecular Screening Center.
